Screening results: PubChem, Sanford-Burnham Center for Chemical Genomics
Only some compounds are listed: those with a hit (about 3.1% of all), similar ones and a draw of the others.
Peg3 prom inh: reduces Peg3 promoter-driven luciferase expression in HeLa; HeLa PEG-Prom luciferase reporter, luminescence, overnight; inhibition, % at 20 µM; 1.7% of 360,000 active; AID 588405;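 active = inhibition of at least 50% at 20 µM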
TRAIL sens C8: sensitizes caspase-8 expressing cells to TRAIL | NB7+C8 cells + TRAIL, ATPlite viability luminescence | inhibition (viability loss, TRAIL sensitization), % at 10 µM | 1% of 360,000 active | AID 624354;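 active = compounds causing at least 50% loss of cell viability in the single-dose screen, relative to plate controls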
CF NFkB block: cystic fibrosis NF-kB activation inhibition | 0.86% of 360,000 active | KKLEB NF-kB-GFP reporter, PAF-induced, GFP fluorescence overnight | AID 588850 | inhibition, % at 5 µM;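 active = at least 50% inhibition at 5 µM, scaled per plate between neutral and stimulator controls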;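 also: PAF is a Pseudomonas aeruginosa culture filtrate used as stimulus; plate controls were PAF-stimulated DMSO wells for no effect and unstimulated DMSO wells for full effect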
PPC-1+TRAIL kill: PPC-1 cancer cell killing with TRAIL present; 0.41% of 220,000 active; cell killing (% activity), % at 4 µM or 5 µM; PPC-1 cells + TRAIL, ATPLite viability luminescence;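 active = cell killing above 50% in the first pass at 4 µM, then a duplicate retest at 5 µM averaging 50% or more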;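 also: plate controls were cells with TRAIL plus DMSO for no effect and medium-only wells lacking cells for full effect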
KKLEB tox: counter-screen for CF NF-kB inhibitors: cytotoxicity; KKLEB CF airway cells viability, ATPlite luminescence, overnight; stronger effect = lower value; cells stimulated with P. aeruginosa culture filtrate; activity change (cytotoxicity), % at 5 µM; 0.36% of 360,000 active;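 active = corrected activity change at or below -50% at 5 µM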
HIF-2a block: blocks HIF-2a reporter activity; 786-0 RCC cells HIF-2a reporter, luciferase luminescence, overnight; inhibition, % at 18.8 µM; 0.72% of 360,000 active; AID 624352;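 active = inhibition of the luminescence signal of 40% or more relative to plate controls, in a single-dose primary screen at 18.75 µM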
CF NFkB inh conf: confirmation of cystic fibrosis induced NF-kB inhibitors; shares compounds with CF NFkB block; inhibition, % at 5 µM; 64% of 1,300 active; KKLEB CF airway cells, PAF-induced NF-kB-GFP fluorescence, overnight; in the data active = inhibition above about 40%;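 also: stimulus PAF is a Pseudomonas aeruginosa filtrate and not platelet activating factor; plate controls were DMSO wells with stimulus for no effect and unstimulated DMSO wells for full effect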
An asterisk follows results filed as active; nt = no result given.

SMILES | Peg3 prom inh | TRAIL sens C8 | CF NFkB block | PPC-1+TRAIL kill | KKLEB tox | HIF-2a block | CF NFkB inh conf
Cc1ccc([C@H]2N[C@]3(CCCN(Cc4ccccc4)C3=O)[C@H]3C(=O)N(C)C(=O)[C@@H]23)cc1 | 1 | -8 | 2 | nt | 2 | 9 | nt
O=C(O)c1ccc(-n2ncc(Cl)c(Cl)c2=O)cc1 | -16 | 14 | 74* | nt | -45 | -14 | -39
CCOc1ccccc1NC(=S)Nc1ccc2cn[nH]c2c1 | -53 | -5 | 58* | 8 | 2 | -60 | 67*
COc1ccc2cc(C(N)=O)c(=Nc3ccc(C)cc3)oc2c1 | -166 | 4 | 63* | 19 | -14 | -215 | 96*
O=C(c1ccccc1)C1OC1C(=O)c1ccccc1 (configuration not stated) | -18 | 26 | 56* | nt | -12 | -55 | 54*
Cc1ccc(-n2nc3c(=O)n(CCCC(=O)NC4CCC(C)CC4)nc(C)c3c2C)cc1 (configuration not stated) | -20 | 1 | 22 | nt | -5 | 6 | nt
CCCCCCCCCc1nc2sc3c(c2c(=O)n1NC(=O)c1ccc([N+](=O)[O-])cc1)CC(C)(C)OC3 | 9 | 12 | 55* | 11 | -42 | -12 | 62*
Cc1ccc(C(=O)N2CCN(c3cccc(C)c3C)CC2)cc1S(=O)(=O)N1CCOCC1 | 12 | 30 | 4 | nt | 5 | -9 | nt
CN(C)c1ccc(-c2ccnc3c2CC(C)(C(=O)NCc2ccc(F)c(F)c2)O3)cc1 (configuration not stated) | 27 | -5 | 9 | nt | -13 | 2 | nt
CN(CCOc1ccccc1)CC(=O)Nc1ccc(Br)cc1F | 0 | -1 | 2 | nt | -3 | -20 | nt
Nc1nccc(-c2cc(-c3ccc(Cl)cc3Cl)no2)n1 | -112 | 69* | 51* | 36 | -22 | -231 | 27
COc1ccc(OC)c(NC(=O)C2(C)CCN2C(=O)C2(c3ccccc3)CCCC2)c1 (configuration not stated) | 30 | -14 | 26 | nt | -12 | 3 | nt
CCc1cc2c(Sc3nc4ccccc4s3)ncnc2s1 | 15 | -10 | 67* | 3 | -46 | -5 | 89*
Cc1cc(C(=O)Nc2ccccc2N2CCOCC2)ccc1[N+](=O)[O-] | 13 | -7 | -4 | 18 | 16 | 16 | nt
CC1C(=O)N2CCCc3cc(S(=O)(=O)NCc4ccccc4Cl)cc1c32 (configuration not stated) | -10 | 8 | 4 | nt | 5 | 8 | nt
C=C(c1ccc2nc(NC(=O)OC)[nH]c2c1)c1cccs1 | -177 | 40 | 62* | nt | -14 | -198 | 96*
CCN(CC)CCN(C(=O)CCS(=O)(=O)c1ccccc1)c1nc2c(C)cc(C)cc2s1 | 57* | 11 | 73* | nt | -29 | 23 | 70*
Cc1nc2c(=O)n(C)c(=O)n(C)c2nc1Cl | 108* | 2 | 75* | 21 | 9 | 39 | -12
O=C(CCN1C(=O)/C(=C\c2ccc(F)cc2)SC1=S)Nc1ccc(O)cc1 | -11 | -2 | 28 | nt | -20 | -6 | nt
CSCCC(NS(=O)(=O)c1cccc(C(F)(F)F)c1)C(=O)Nc1ccccc1N1CCCC1 (configuration not stated) | 19 | -6 | 22 | nt | 0 | 11 | nt
CC(=O)Nc1cc(-c2ccc(N3CCN(C)CC3)cc2)cn2c(-c3cccc(C(C)=O)c3)cnc12 | -39 | 10 | -29 | nt | 18 | -26 | nt
COc1cccc(NC(=O)C2(C)CCN2C(=O)CCc2ccc(Cl)cc2Cl)c1 (configuration not stated) | -7 | 10 | -18 | nt | 9 | -11 | nt
Cc1ccsc1C(=O)NNC(=O)c1ccncc1 | -19 | 8 | 14 | nt | 8 | -10 | nt
C(=N\Nc1nc2ccccc2[nH]1)/c1ccncc1 | -195 | 9 | 17 | 33 | 10 | -194 | nt
c1ccc2c(c1)Nc1ccncc1S2 | 0 | 0 | 52* | 3 | -4 | 25 | 77*
SMILES | Peg3 prom inh | TRAIL sens C8 | CF NFkB block | PPC-1+TRAIL kill | KKLEB tox | HIF-2a block | CF NFkB inh conf
COC(=O)C1=C(C)N(Cc2ccco2)C(=O)/C1=C\c1ccc(N(C)C)cc1 | 0 | -13 | -34 | 36 | -19 | -2 | nt
COc1ccc(Nc2cccc3ccccc23)cc1 | -11 | 56* | 76* | nt | -22 | -115 | -4
C[C@H](CO)N1C[C@H](C)[C@@H](CN(C)S(=O)(=O)c2ccc(F)cc2)Oc2ccc(NS(=O)(=O)c3ccc(F)cc3)cc2C1=O | -1 | -11 | -14 | nt | 2 | 12 | nt
CC(C)C1C(=O)N(Cc2cn(Cc3ccco3)nn2)CCS(=O)(=O)N1Cc1ccc(-c2ccc(F)cc2)cc1 (configuration not stated) | 21 | 14 | 56* | nt | 13 | -32 | 35
COc1ccc(/C=C2\CCC(C3CCCC3)C2=O)cc1 (configuration not stated) | -308 | -1 | 7 | nt | -1 | -248 | nt
COc1cc(/C=N/NC(=O)Nc2cccc3nsnc23)cc(OC)c1OC | 22 | 8 | 64* | 2 | -25 | 9 | 77*
CCCn1c(-c2nonc2N)nc2ccccc21 | 8 | -15 | 66* | 0 | -28 | 7 | 61*
O=C(Nc1nnc(C(F)(F)F)s1)c1ccc(Br)s1 | -180 | 17 | 54* | 9 | -20 | -240 | 83*
CC(C)CC(=O)NN(C)c1nc(-c2ccccc2)nnc1C(F)(F)F | 12 | 25 | 16 | -21 | -12 | 12 | nt
CNc1ccccc1C(=O)OC(C)C(=O)Nc1ccc(Cl)cn1 (configuration not stated) | 100* | -5 | 69* | nt | -8 | -186 | 34
O=C(Oc1ccccc1C(=O)Nc1ccccc1)c1ccccc1Br | -94 | 50 | 62* | 21 | -46 | -116 | -12
Oc1ccccc1-c1cc(C(F)(F)C(F)F)nc(-c2ccccc2)n1 | 8 | 1 | 16 | 5 | 6 | -5 | nt
Nc1nc(N)nc(-c2ccc(Cl)c(Cl)c2)n1 | -302 | -4 | 79* | nt | -12 | -233 | 91*
COc1ccc(C(=O)NCCc2ccccc2F)cc1OC1CCN(C(C)=O)CC1 | 7 | -2 | 0 | nt | -3 | -7 | nt
C[C@H](CO)N1C[C@H](C)[C@@H](CN(C)S(=O)(=O)c2cn(C)cn2)Oc2ccc(NC(=O)Cn3cnnn3)cc2C1=O | -9 | -12 | -18 | nt | 19 | 15 | nt
O=C(NCCCSc1ccccc1)c1cc(Br)ccc1O | 42 | 13 | 55* | nt | -36 | -9 | 79*
CS(=O)(=O)Nc1ccc(-c2cnc3cccnn23)cc1 | -5 | 7 | 60* | nt | -1 | -29 | 71*
COc1cc([C@@H]2Oc3cc(C4Oc5cc(O)cc(O)c5C(=O)[C@H]4O)ccc3O[C@H]2CO)ccc1O (some centres not stated) | -12 | -5 | 51* | nt | 13 | 3 | 9
CCn1c2ccccc2c(=O)c2ccccc21 | 13 | -6 | -2 | 0 | -6 | 1 | nt
